Results filed as inconclusive are left out. The source made the active and inactive calls. How the source made its calls, unless noted: active means hit-call score of the fitted dose curve at least 0.9, where 1 is the maximum; inconclusive means response in the unintended direction; inactive means score below 0.9.

Results on eleven compounds are retold here after PubChem BioAssay (EPA / NIEHS).

Assay [1] addresses human Peroxisome Proliferator-activated Receptor alpha (PPARa), PPARA (gene 5465) (UniProt Q07869). Nature of the assay: ATG_PPARa_TRANS: Attagene TRANS-FACTORIAL HepG2 Assay for human Peroxisome Proliferator-activated Receptor alpha (PPARa) (AID 2283001).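 On AC50: potency for gain of reporter signal over DMSO so agonist or activator.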 The method in brief: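 HepG2 cells transiently transfected with multiplexed GAL4-UAS reporters driven by exogenous chimeric NR-Gal4 proteins; reporter mRNA measured after 24 h dosing. Read-out by RT-PCR, 6-FAM labelling, HpaI digestion and capillary electrophoresis; gain of signal versus DMSO.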

Assay [2] addresses human Retinoic Acid Receptor beta (RARb), RARB (gene 5915) (UniProt P10826). Nature of the assay: ATG_RARb_TRANS: Attagene TRANS-FACTORIAL HepG2 Assay for human Retinoic Acid Receptor beta (AID 2283004). The method in brief: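 HepG2 cells were transiently transfected with GAL4-UAS reporter units that report activity of exogenous chimeric NR-Gal4 proteins, then exposed to compound for 24 h. Reporter mRNA was quantified by RT-PCR with capillary electrophoresis fluorescence, as gain of signal over DMSO.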

The target in assay [3] is Retinoic acid receptor alpha (Homo sapiens) (UniProt P10276). Briefly: ATG_RARa_TRANS: Attagene TRANS-FACTORIAL HepG2 Assay for human Retinoic Acid Receptor alpha (RARa) (AID 2283005). Put shortly: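 HepG2 transiently transfected with multiplex GAL4-UAS reporter units including a human RARa–GAL4 chimera; 24 h compound exposure. Reporter mRNA quantified by RT-PCR, 6-FAM labeling and capillary electrophoresis; gain of signal versus DMSO.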
Sequence of Retinoic acid receptor alpha (Homo sapiens) (P10276 whole entry, looked up, the tested form may be a part): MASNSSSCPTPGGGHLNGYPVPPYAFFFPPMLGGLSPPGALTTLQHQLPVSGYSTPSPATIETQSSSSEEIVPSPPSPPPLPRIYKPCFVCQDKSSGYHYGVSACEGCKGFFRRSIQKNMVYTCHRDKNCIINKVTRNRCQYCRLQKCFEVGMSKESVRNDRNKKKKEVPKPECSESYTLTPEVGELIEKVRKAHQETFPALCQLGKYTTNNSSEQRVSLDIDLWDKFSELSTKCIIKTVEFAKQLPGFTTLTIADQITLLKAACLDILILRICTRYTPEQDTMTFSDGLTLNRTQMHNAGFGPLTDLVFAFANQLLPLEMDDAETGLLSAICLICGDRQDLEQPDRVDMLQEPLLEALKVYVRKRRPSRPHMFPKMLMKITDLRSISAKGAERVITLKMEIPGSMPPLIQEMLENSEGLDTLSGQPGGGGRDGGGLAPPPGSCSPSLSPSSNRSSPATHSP

Assay [4] concerns the target Peroxisome proliferator-activated receptor gamma (Homo sapiens) (UniProt P37231). Nature of the assay: ATG_PPARg_TRANS: Attagene TRANS-FACTORIAL HepG2 Assay for human Peroxisome Proliferator-activated Receptor-gamma (PPARg) (AID 2283007). Put shortly:
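Transient transfection of HepG2 with GAL4-UAS-driven reporter units; chemical dosing 24 h; total RNA → oligo(dT) RT → PCR with reporter primers → 6-FAM primer extension → HpaI digest 2 h 37 C → capillary electrophoresis. Positive direction vs DMSO.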

Assay [5] concerns the target human RAR-related Orphan Receptor beta (RORb), RORB (gene 6096) (UniProt Q92753). Briefly: ATG_RORb_TRANS: Attagene TRANS-FACTORIAL HepG2 Assay for human RAR-related Orphan Receptor beta (RORb) (AID 2283010). The method in brief: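 Readout is reporter-gene mRNA induction, detected as fluorescence after RT-PCR and capillary electrophoresis, fitted for gain of signal against DMSO controls. Transiently transfected HepG2 liver cells carrying GAL4-UAS reporter constructs were treated for 24 hours.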

The target in assay [6] is human Retinoid X Receptor beta (RXRb), RXRB (gene 6257) (UniProt P28702). Briefly: ATG_RXRb_TRANS: Attagene TRANS-FACTORIAL HepG2 Assay for human Retinoid X Receptor beta (RXRb) (AID 2283013). The method in brief:
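Transfect HepG2 with GAL4-UAS multi-reporter constructs (chimeric NR-Gal4, TRANS format); dose compound 24 h; isolate RNA, RT-PCR, FAM primer extension, HpaI digest; quantify by capillary electrophoresis; positive direction vs DMSO.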

Assay [7] deals with human Peroxisome Proliferator-activated Receptor delta (PPARd), PPARD (gene 5467) (UniProt Q03181). Nature of the assay: ATG_PPARd_TRANS: Attagene TRANS-FACTORIAL HepG2 Assay for human Peroxisome Proliferator-activated Receptor delta (PPARd) (AID 2283002). The method in brief:
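Read-out: reporter mRNA induction, quantified by fluorescent RT-PCR products resolved by capillary electrophoresis. Human HepG2 liver cells carried transiently transfected Gal4-UAS reporter constructs with chimeric NR-Gal4 fusions. Cells were dosed for 24 h; DMSO served as baseline.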

The target of assay [8] is Nuclear receptor subfamily 1 group I member 2 (Homo sapiens) (UniProt O75469). Nature of the assay: ATG_PXR_TRANS: Attagene TRANS-FACTORIAL HepG2 Assay for human Pregnane X Receptor (PXR) (AID 2283008). The method in brief: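 Read-out is fluorescence of labelled reporter cDNA fragments separated by capillary electrophoresis after RT-PCR and HpaI digestion. Source: HepG2 cells carrying PXR-GAL4/UAS reporter constructs, treated 24 h; activity fitted upward relative to DMSO.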
Sequence of Nuclear receptor subfamily 1 group I member 2 (Homo sapiens) (O75469 whole entry, looked up, the tested form may be a part): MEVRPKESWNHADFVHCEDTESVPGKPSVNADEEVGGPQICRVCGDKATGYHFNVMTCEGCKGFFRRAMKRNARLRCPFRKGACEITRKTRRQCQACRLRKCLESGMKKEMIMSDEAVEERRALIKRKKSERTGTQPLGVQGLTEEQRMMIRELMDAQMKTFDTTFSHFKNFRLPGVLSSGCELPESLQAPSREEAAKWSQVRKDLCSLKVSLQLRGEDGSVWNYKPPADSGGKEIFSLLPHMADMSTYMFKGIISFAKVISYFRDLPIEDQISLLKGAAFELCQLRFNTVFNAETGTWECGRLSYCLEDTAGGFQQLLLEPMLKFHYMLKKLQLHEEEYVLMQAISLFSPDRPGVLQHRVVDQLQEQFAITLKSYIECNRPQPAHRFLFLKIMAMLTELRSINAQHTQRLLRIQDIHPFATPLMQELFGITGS

Assay [9] concerns the target Retinoic acid receptor RXR-alpha (Homo sapiens) (UniProt P19793). Nature of the assay: ATG_RXRa_TRANS: Attagene TRANS-FACTORIAL HepG2 Assay for human Retinoid X Receptor alpha (RXRa) (AID 2283012). Put shortly:
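Transient transfection of human HepG2 with multiple GAL4-UAS reporter constructs; 24 h compound exposure; total RNA isolated, reverse-transcribed, PCR-amplified, 6-FAM labelled, HpaI-cut, resolved by capillary electrophoresis. Positive-direction fit versus DMSO.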

Assay [10] addresses human Thyroid Receptor alpha (THRa1), THRA (gene 7067) (UniProt P10827). Briefly: ATG_THRa1_TRANS: Attagene TRANS-FACTORIAL HepG2 Assay for human Thyroid Receptor alpha (THRa1) (AID 2283014). Put shortly:
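HepG2 cells transiently transfected with chimeric NR-Gal4 and GAL4-UAS reporter units, dosed 24 h. Reporter mRNA quantified by RT-PCR, fluorescent labeling, HpaI digestion and capillary electrophoresis; gain-of-signal fit versus DMSO.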

Read-out in assay [11]: Intercellular Adhesion Molecule 1 (ICAM1), ICAM1 (gene 3383)
Nature of the assay: BSK_3C_ICAM1: BioMAP Diversity Plus: 3C Assay for Intercellular Adhesion Molecule 1 (ICAM1) Biomarker Activity (AID 2283003; active means hit-call score of the fitted dose curve at least 0.9, where 1 is the maximum; inactive means score below 0.9). Particulars: primary human endothelial cells (HUVEC); actives raise or lower the signal. Put shortly:
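ICAM-1 levels measured by ELISA after HUVEC cultures in the 3C system had been dosed for 24 h. Gain or loss of signal relative to DMSO was fitted in both directions.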

Assay [12] is described as follows: BSK_3C_Proliferation: Cell Proliferation Assessment in the BioMAP Diversity Plus: 3C Assay (AID 2283006; active means hit-call score of the fitted dose curve at least 0.9, where 1 is the maximum; inactive means score below 0.9). Particulars: primary human endothelial cells (HUVEC). Put shortly: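 Read-out is total protein by SRB absorbance at 560 nm, taken as a proxy for relative cell number. Primary human umbilical vein endothelium cultured below confluence was dosed for 48 h, TCA-fixed and SRB-stained; curves were fitted bidirectionally versus DMSO.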

Read-out in assay [13]: E-selectin (Homo sapiens) (UniProt P16581)
Briefly: BSK_3C_Eselectin: BioMAP Diversity Plus: 3C Assay for Eselectin Biomarker Activity (AID 2283015; active means hit-call score of the fitted dose curve at least 0.9, where 1 is the maximum; inactive means score below 0.9;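 further: cell surface E-selectin protein quantified by ELISA 24 h after dosing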). Particulars: primary human endothelial cells (HUVEC); actives raise or lower the signal. The method in brief: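 Primary human umbilical vein endothelial cells (3C system), read 24 h after compound addition; E-selectin measured by ELISA. Bidirectional curve fitting against DMSO baseline; cytotoxicity by parallel SRB total-protein staining.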

Read-out in assay [14]: Interleukin-1 alpha (IL1a), IL1A (gene 3552)
Briefly: BSK_BE3C_IL1a: BioMAP Diversity Plus: BE3C Assay for Interleukin-1 alpha (IL1a) Biomarker Activity (AID 2283016; active means hit-call score of the fitted dose curve at least 0.9, where 1 is the maximum; inactive means score below 0.9). Particulars: primary human bronchial epithelial cells; actives raise or lower the signal. Put shortly:
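BE3C primary human bronchial epithelium; cpd 24 h; IL-1a by ELISA; bidirectional fit vs DMSO; parallel SRB (0.1% SRB, 10% TCA fix, 560 nm) for cytotoxicity.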

Read-out in assay [15]: Monocyte Chemoattractant Protein-1 (MCP1), CCL2 (gene 6347)
Nature of the assay: BSK_3C_MCP1: BioMAP Diversity Plus: 3C Assay for Monocyte Chemoattractant Protein-1 (MCP1) Biomarker Activity (AID 2283017; active means hit-call score of the fitted dose curve at least 0.9, where 1 is the maximum; inactive means score below 0.9). Particulars: primary human endothelial cells (HUVEC); actives raise or lower the signal. The method in brief:
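Human umbilical vein endothelial cells (3C system) exposed to chemicals for 24 h; MCP-1 quantified by ELISA against the DMSO baseline with bidirectional fitting, and parallel SRB staining used to assess cytotoxicity.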

Read-out in assay [16]: Monocyte Chemoattractant Protein-1 (MCP1), CCL2 (gene 6347)
Nature of the assay: BSK_4H_MCP1: BioMAP Diversity Plus: 4H Assay for Monocyte Chemoattractant Protein-1 (MCP1) Biomarker Activity (AID 2283018; active means hit-call score of the fitted dose curve at least 0.9, where 1 is the maximum; inactive means score below 0.9). Particulars: primary human endothelial cells (HUVEC); actives raise or lower the signal. The method in brief: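 ELISA read-out of MCP-1 from human vascular endothelial primary cells taken at 24 hours after compound exposure. Activity was fitted in both directions relative to DMSO, which served as negative control.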

Read-out in assay [17]: Human Leukocyte Antigen - DR isotype (HLADR), HLA-DRA (gene 3122)
Nature of the assay: BSK_3C_HLADR: BioMAP Diversity Plus: 3C Assay for Human Leukocyte Antigen - DR isotype (HLADR) Biomarker Activity (AID 2283019; active means hit-call score of the fitted dose curve at least 0.9, where 1 is the maximum; inactive means score below 0.9). The conditions noted are these: primary human endothelial cells (HUVEC); actives raise or lower the signal. The method in brief: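 HUVEC monoculture, HLA-DR measured by ELISA 24 h after chemical dosing. Fitted bidirectionally against DMSO baseline; parallel SRB staining assessed cytotoxicity, with 3C proliferation read by SRB at 48 h.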

Read-out in assay [18]: Interleukin-8 (IL8), CXCL8 (gene 3576)
Briefly: BSK_3C_IL8: BioMAP Diversity Plus: 3C Assay for Interleukin-8 (IL8) Biomarker Activity (AID 2283020; active means hit-call score of the fitted dose curve at least 0.9, where 1 is the maximum; inactive means score below 0.9). Particulars: primary human endothelial cells (HUVEC); actives raise or lower the signal. The method in brief: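 ELISA read-out of IL-8 from human umbilical vein endothelium, measured 24 h after chemical dosing. Activity is expressed relative to DMSO negative control, with both increases and decreases fitted.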

Assay [19] has as its target human RAR-related Orphan Receptor gamma (RORg), RORC (gene 6097) (UniProt P51449). Nature of the assay: ATG_RORg_TRANS: Attagene TRANS-FACTORIAL HepG2 Assay for human RAR-related Orphan Receptor gamma (RORg) (AID 2283011). Put shortly:
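HepG2 cells transiently transfected with GAL4-UAS reporter units and chimeric RORg-Gal4 construct; after 24 h chemical exposure, reporter mRNA measured by RT-PCR with fluorescent capillary electrophoresis, gain of signal fitted against DMSO.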

Assay [20] concerns the target human Retinoic Acid Receptor gamma (RARg), RARG (gene 5916) (UniProt P13631). Nature of the assay: ATG_RARg_TRANS: Attagene TRANS-FACTORIAL HepG2 Assay for human Retinoic Acid Receptor gamma (RARg) (AID 2283009). The method in brief: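 Transient transfection of HepG2 with multi-reporter constructs, then 24 h chemical treatment. Total RNA isolated, reverse-transcribed, PCR-amplified, fluorescently labelled and resolved by capillary electrophoresis; activity scored as mRNA induction versus DMSO.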

Sequence of human Retinoid X Receptor beta (RXRb), RXRB (gene 6257) (P28702 whole entry, looked up, the tested form may be a part): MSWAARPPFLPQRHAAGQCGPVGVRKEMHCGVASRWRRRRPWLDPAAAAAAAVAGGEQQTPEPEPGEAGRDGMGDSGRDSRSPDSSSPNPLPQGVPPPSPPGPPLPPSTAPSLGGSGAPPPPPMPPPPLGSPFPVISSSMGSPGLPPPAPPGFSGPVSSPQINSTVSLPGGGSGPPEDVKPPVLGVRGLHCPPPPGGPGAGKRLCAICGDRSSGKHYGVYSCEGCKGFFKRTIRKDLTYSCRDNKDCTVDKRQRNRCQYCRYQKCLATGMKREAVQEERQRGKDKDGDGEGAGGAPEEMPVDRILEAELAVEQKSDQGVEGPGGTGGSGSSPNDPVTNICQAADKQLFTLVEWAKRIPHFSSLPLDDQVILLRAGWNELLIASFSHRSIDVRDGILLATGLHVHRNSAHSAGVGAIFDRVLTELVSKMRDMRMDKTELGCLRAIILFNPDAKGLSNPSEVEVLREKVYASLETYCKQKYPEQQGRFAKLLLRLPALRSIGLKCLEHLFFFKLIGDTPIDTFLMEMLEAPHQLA
Sequence of Peroxisome proliferator-activated receptor gamma (Homo sapiens) (P37231 whole entry, looked up, the tested form may be a part): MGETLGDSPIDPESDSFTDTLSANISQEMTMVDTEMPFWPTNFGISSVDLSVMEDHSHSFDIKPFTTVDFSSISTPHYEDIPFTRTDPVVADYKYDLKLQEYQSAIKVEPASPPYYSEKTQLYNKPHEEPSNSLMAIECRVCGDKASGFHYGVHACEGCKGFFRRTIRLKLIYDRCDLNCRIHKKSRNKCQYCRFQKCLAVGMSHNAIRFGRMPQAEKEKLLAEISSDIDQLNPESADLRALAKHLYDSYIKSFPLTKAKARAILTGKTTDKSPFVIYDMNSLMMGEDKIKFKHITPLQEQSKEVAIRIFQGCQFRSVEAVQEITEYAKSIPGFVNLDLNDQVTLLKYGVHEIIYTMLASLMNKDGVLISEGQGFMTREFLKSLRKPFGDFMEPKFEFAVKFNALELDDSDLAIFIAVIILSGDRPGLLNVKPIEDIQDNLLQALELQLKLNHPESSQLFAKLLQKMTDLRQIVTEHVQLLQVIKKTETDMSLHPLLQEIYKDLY
Sequence of human RAR-related Orphan Receptor beta (RORb), RORB (gene 6096) (Q92753 whole entry, looked up, the tested form may be a part): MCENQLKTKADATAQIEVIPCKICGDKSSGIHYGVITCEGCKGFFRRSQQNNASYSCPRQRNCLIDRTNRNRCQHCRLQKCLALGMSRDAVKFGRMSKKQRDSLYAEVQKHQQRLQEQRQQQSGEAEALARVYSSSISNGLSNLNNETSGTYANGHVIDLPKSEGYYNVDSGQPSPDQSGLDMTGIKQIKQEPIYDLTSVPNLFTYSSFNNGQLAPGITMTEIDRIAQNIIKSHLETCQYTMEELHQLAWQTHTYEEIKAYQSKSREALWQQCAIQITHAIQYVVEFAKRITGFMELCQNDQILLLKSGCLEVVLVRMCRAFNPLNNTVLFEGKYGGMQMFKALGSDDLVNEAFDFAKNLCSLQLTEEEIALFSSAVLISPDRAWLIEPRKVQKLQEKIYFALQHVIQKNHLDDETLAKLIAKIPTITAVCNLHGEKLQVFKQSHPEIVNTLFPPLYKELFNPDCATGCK
Sequence of human Thyroid Receptor alpha (THRa1), THRA (gene 7067) (P10827 whole entry, looked up, the tested form may be a part): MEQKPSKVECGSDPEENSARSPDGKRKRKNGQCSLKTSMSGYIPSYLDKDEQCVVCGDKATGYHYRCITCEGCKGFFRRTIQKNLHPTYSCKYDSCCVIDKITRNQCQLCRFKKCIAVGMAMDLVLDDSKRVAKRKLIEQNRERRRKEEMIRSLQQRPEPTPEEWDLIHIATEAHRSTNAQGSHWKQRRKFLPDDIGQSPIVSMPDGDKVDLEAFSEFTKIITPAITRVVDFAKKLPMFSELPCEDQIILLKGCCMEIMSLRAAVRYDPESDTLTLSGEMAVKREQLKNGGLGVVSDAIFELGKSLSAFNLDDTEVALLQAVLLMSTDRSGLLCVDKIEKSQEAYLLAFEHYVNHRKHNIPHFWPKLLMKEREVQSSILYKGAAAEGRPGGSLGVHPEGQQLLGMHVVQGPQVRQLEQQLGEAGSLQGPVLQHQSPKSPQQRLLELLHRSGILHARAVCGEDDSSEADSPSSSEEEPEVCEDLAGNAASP
Sequence of human Peroxisome Proliferator-activated Receptor alpha (PPARa), PPARA (gene 5465) (Q07869 whole entry, looked up, the tested form may be a part): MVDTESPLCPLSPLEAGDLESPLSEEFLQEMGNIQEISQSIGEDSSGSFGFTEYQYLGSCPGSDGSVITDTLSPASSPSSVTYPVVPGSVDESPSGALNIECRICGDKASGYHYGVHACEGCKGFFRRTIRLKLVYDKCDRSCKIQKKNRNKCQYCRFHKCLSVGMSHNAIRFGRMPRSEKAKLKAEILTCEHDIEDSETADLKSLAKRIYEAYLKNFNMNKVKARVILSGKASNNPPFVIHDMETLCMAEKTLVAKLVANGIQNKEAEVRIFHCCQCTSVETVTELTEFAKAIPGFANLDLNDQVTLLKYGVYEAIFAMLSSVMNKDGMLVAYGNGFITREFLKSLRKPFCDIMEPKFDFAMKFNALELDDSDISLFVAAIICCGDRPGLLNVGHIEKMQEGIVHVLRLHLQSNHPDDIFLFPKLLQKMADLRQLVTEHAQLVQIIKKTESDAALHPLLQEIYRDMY
Sequence of Retinoic acid receptor RXR-alpha (Homo sapiens) (P19793 whole entry, looked up, the tested form may be a part): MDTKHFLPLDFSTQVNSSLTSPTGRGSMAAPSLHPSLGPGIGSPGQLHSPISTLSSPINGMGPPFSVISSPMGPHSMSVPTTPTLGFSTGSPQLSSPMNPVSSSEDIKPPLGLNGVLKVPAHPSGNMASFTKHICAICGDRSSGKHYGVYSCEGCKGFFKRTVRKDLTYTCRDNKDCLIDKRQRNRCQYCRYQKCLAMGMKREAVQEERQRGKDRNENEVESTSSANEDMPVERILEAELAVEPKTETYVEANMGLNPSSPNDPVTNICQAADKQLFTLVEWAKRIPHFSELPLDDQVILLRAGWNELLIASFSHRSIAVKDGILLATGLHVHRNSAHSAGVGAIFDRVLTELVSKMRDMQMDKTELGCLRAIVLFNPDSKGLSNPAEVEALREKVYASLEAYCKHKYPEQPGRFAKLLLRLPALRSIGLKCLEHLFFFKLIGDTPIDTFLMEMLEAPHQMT
Sequence of E-selectin (Homo sapiens) (P16581 whole entry, looked up): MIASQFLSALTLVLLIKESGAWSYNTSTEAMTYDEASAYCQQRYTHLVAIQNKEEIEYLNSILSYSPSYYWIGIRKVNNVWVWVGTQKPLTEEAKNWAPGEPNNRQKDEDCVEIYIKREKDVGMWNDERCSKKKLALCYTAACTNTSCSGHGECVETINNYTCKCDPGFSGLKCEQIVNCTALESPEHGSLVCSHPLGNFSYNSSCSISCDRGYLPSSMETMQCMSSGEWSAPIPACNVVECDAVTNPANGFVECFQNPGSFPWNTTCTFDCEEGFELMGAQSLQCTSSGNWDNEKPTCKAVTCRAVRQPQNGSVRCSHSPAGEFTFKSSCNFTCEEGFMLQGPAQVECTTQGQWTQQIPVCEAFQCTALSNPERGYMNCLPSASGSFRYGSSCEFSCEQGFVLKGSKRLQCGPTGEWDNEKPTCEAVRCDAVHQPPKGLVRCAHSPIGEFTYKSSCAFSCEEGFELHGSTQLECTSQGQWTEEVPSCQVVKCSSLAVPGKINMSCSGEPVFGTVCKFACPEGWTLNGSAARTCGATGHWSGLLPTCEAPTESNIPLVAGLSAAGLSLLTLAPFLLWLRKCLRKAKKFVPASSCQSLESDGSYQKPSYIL
Sequence of human Peroxisome Proliferator-activated Receptor delta (PPARd), PPARD (gene 5467) (Q03181 whole entry, looked up, the tested form may be a part): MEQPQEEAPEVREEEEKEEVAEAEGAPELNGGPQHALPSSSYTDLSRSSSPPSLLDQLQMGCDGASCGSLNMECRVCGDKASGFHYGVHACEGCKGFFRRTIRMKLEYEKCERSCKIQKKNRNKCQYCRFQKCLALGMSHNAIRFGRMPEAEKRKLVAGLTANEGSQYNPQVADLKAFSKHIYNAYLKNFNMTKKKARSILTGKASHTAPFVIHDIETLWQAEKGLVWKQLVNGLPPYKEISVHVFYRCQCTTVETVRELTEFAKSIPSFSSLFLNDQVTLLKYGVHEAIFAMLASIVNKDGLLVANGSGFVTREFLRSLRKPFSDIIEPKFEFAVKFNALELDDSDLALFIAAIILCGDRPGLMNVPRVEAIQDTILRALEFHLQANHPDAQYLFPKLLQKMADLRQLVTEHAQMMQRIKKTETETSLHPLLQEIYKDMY

Take `CCCCCCCCCCCCCCCC(=O)O`: in assay [1], the AC50 (commonly the concentration giving half of the maximal activity seen) is 26.5 µM (active). Also, the compound was called inactive in [2], in [3], in [4], in assay [5] and in [6].

In the case of `O=c1[nH]nnc2ccccc12`, the compound was called inactive in assay [1], in [7], in assay [8], in assay [9] and in assay [10].

On to `O=C(O)c1cn(C2CC2)c2cc(N3CCNCC3)c(F)cc2c1=O`, for which the call in assay [1], in [11], in [12], in [4], in assay [8] and in assay [9] was inactive. In addition, the outcome in assay [6], in assay [13], in assay [14], in assay [15], in assay [16] and in [17] was inactive. Also, the result in assay [18] was inactive.

`c1cc(C(c2ccc(OCC3CO3)cc2)c2ccc(OCC3CO3)cc2)ccc1OCC1CO1` (stereo not drawn): the result in assay [1], in assay [7], in assay [8] and in [10] was inactive.

For `Cc1ncc([N+](=O)[O-])n1C`, the compound was called inactive in [1], in assay [7], in [8], in assay [5] and in [9]. For the same compound, in assay [6], the AC50 was 100 µM (active).

Take `Sc1nc(S)nc(S)n1`: the call in assay [1], in assay [7], in assay [8], in assay [5], in assay [19] and in assay [6] was inactive.

Take `O=C1c2ccccc2C(=O)N1SC1CCCCC1`: the compound was classed as inactive in assay [1], in [7] and in assay [8]. Also, the half-maximal activity concentration (AC50) in [6] was 44.4 µM (active).

As to `OC[C@H]1O[C@H](O[C@]2(CCl)O[C@H](CCl)[C@@H](O)[C@@H]2O)[C@H](O)[C@@H](O)[C@H]1Cl`, the result in [1], in assay [11], in assay [12], in assay [8], in assay [9] and in [10] was inactive. In addition, the outcome in assay [13], in assay [14], in assay [15], in assay [16], in assay [17] and in assay [18] was inactive.

Consider `CCC(C(=O)NC(N)=O)c1ccccc1` (stereo not drawn), for which the call in assay [1], in [7], in assay [8] and in [10] was inactive.

In the case of `O=C(O)CCCCCCCC(=O)O`, the compound was classed as inactive in [1], in assay [2], in [3], in assay [4], in [20] and in assay [9].

For the compound `Clc1ccc(Cl)c(Cl)c1Cl`, the compound was classed as inactive in assay [1], in assay [7], in assay [8], in [19], in [9] and in assay [10]. Besides, in assay [6], the AC50 was 63.4 µM (active).
